PME-1 inh: PME-1 (human) inhibition; recombinant PME-1, FP-Rh probe fluorescence polarization; inhibition, % at 5.9 µM; Q9Y570; 320,000 compounds, 0.53% hits;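 active = inhibition above the campaign mean of all compounds plus 3 SD, cut at about 26% in these data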;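 note: competitive labeling of PME-1 active site by serine hydrolase directed probe; inhibitors block probe labeling so polarization falls and inhibition rises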
GSTO1 counter: blocks human GSTO1 in RBBP9 counter-screen; recombinant GSTO1, activity-based probe fluorescence polarization; inhibition, % at 5.96 µM; 300,000 compounds, 1.1% hits; AID 1974;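 active = inhibition above the campaign mean inhibition plus 3 SD, cut at about 35% in these data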
Target sequence (P78417 whole entry, looked up): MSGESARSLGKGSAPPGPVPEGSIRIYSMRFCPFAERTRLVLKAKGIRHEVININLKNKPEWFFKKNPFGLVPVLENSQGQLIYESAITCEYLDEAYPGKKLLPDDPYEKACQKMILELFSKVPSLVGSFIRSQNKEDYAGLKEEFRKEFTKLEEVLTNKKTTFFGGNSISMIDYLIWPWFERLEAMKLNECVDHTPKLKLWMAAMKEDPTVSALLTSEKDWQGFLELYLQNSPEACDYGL
PAD4 FP inh: blocks human protein arginine deiminase 4 | 330,000 compounds, 0.41% hits | recombinant PAD4, RCA probe fluorescence polarization | AID 485272 | Q9UM07 | inhibition, % at 6.36 µM;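 active = percent inhibition above a cutoff equal to the mean of all tested compounds plus 3 SD, cut at about 15% in these data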
LYPLA2 counter: blocks human lysophospholipase 2, a PME1 counter-screen | O95372 | recombinant LYPLA2, FP-Rh probe fluorescence polarization | inhibition, % at 5.9 µM | AID 2177 | 320,000 compounds, 0.38% hits;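 active = inhibition above the screen-wide mean plus 3 SD, limit set per campaign, cut at about 26% in these data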
LYPLA1 inh: blocks human lysophospholipase 1, a PME1 counter-screen. recombinant LYPLA1, FP-Rh probe fluorescence polarization. O75608. 320,000 compounds, 0.16% hits. inhibition, % at 5.9 µM;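 active = inhibition above the mean of all tested compounds plus 3 SD, set per campaign, cut at about 14% in these data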;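 note: inhibitors block serine hydrolase probe labeling of LYPLA1 so polarization falls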
Target sequence (O75608 whole entry, looked up): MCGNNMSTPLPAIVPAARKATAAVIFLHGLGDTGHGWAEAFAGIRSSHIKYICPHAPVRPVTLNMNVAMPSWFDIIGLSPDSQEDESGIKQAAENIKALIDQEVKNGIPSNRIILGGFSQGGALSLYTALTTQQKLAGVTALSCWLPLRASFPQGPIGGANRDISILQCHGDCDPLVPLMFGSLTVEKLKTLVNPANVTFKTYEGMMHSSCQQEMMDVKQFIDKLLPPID
Fam108B counter: blocks mouse Fam108B hydrolase in RBBP9 counter-screen; recombinant Fam108B, FP-Rh probe fluorescence polarization; inhibition, % at 9.51 µM; 300,000 compounds, 0.33% hits; AID 1947;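 active = inhibition above the screen mean inhibition plus 3 SD, computed separately per campaign, cut at about 18% in these data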;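 note: inhibitors lower polarization as less probe binds the enzyme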
GSTO1 inh conf: GSTO1 (human) inhibition, confirmation | AID 2176 | recombinant GSTO1, probe fluorescence polarization | 2,400 compounds, 54% hits | inhibition, % at 5.96 µM | shares compounds with GSTO1 counter;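 active = inhibition above the primary screen's cutoff, its mean inhibition plus 3 SD, cut at about 35% in these data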;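 note: loss of polarization as inhibitors block binding of rhodamine sulfonate ester activity probe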
GSTO1 recomb ABPP: inhibitors of recombinant human GSTO1; shares compounds with GSTO1 counter; gel ABPP SE-Rh probe fluorescence; inhibition, % at 1 µM; 130 compounds, 30% hits;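 active = inhibition of the enzyme GSTO1 above about 75%, limit read from the data; inactive = inhibition below that limit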
Each line names hits and unclear results; the compound was inactive in the other large screens (follow-up assays come after a bar, where shown). Hits are enriched below; roughly 1.8% of the tested compounds scored in any of these assays.

CC(=O)Nc1nc(=O)c2ccccc2s1	none
COCC(C)OC(=O)c1c(N)n(CC(C)C)c2nc3ccccc3nc12 (stereo unspecified)	GSTO1 counter 45.1 | GSTO1 inh conf inactive
Cc1nc2sc(C(c3ccco3)N3CCN(c4ccccc4F)CC3)c(O)n2n1 (stereo unspecified)	none
COc1cc(CNc2ccc(N3CCCC3)cc2)ccc1OCc1ccccc1F	GSTO1 counter 46 | GSTO1 inh conf 35
COc1ccc(C(=O)CSc2nnc(Cc3ccccc3)o2)cc1	GSTO1 counter 38 | GSTO1 inh conf inactive
COC(=O)c1c(C)[nH]c(C(=O)OCC(=O)c2ccc(C)s2)c1C	none (no result: PME-1 inh, GSTO1 counter, LYPLA2 counter, LYPLA1 inh, Fam108B counter)
CC(NC(=O)COc1ccccc1)C1COc2ccccc2O1 (stereo unspecified)	none
O=C1NN(c2ccccc2)C(=O)/C1=C\c1coc2ccc(O)cc2c1=O	GSTO1 counter 50 | GSTO1 inh conf 36
C#CC(=O)N(c1ccc(OC)cc1OC)C(C(=O)NC1CCCC1)c1cccs1 (stereo unspecified)	none
CC(C)NC1=C(Cl)C(=O)c2ccccc2C1=O	GSTO1 counter 65 | GSTO1 inh conf inactive
CCN(CC(=O)NNC(=O)c1ccccc1)Cc1ccc(OC)c(F)c1	none (no result: PME-1 inh, GSTO1 counter, LYPLA2 counter, LYPLA1 inh, Fam108B counter)
O=S(=O)(c1ccc(Cl)cc1)N1CCC2(CC1)CO2	GSTO1 counter 96 | GSTO1 inh conf 106 | GSTO1 recomb ABPP inactive
CCCCNC(=O)c1ccc2nc(-c3ccco3)c(-c3ccco3)nc2c1	GSTO1 counter 70 | GSTO1 inh conf inactive
Cc1cc(C(=O)CSc2nnc(N)s2)c(C)n1-c1c(C)n(C)n(-c2ccccc2)c1=O	none
CCOc1ccc(N=C2NC(=O)S/C2=C\c2ccc(Cl)cc2)cc1	none
Cc1ccc(OCCC(=O)OCC(=O)Nc2c(C)nn(-c3ccccc3)c2C)cc1	none
c1csc(C2Nc3cccc4cccc(c34)N2)c1	GSTO1 counter 44 | GSTO1 inh conf inactive
CC(=O)c1cccc(-c2ccc3c(=O)[nH]c(Nc4ccccc4)cc3c2)c1	GSTO1 counter 49 | GSTO1 inh conf inactive
Cc1nc2ccccc2c(=O)n1/N=C/c1ccc(O)c(O)c1O	GSTO1 counter 71 | GSTO1 inh conf inactive
CCOC(=O)CN(C(=O)COc1nc(-c2ccccc2)cc(C)c1C#N)c1ccccc1	none
O=[N+]([O-])c1ccc(N(CC2CO2)S(=O)(=O)c2ccccc2)cc1 (stereo unspecified)	GSTO1 counter 85 | GSTO1 inh conf 92 | GSTO1 recomb ABPP inactive
O=C1C(NS(=O)(=O)c2ccc(Br)cc2)=C(N2CCCCC2)C(=O)c2ccccc21	GSTO1 counter 42 | GSTO1 inh conf inactive
O=C(NNC(=O)c1ccccc1F)c1ccc(-c2ccc(Cl)cc2)o1	none
Cc1ccc(-c2ccc(/C=N/N=C3/NC(=O)C(CC(=O)O)S3)o2)c([N+](=O)[O-])c1 (stereo unspecified)	GSTO1 counter 67 | GSTO1 inh conf inactive
CCN(C(=O)C(C)Sc1ccc(S(=O)(=O)N2CCOCC2)cn1)c1ccccc1 (stereo unspecified)	none (no result: GSTO1 counter, Fam108B counter)
Cc1cc(C(=O)NNC(=O)c2ccc(Cl)cc2)no1	GSTO1 counter 48 | GSTO1 inh conf inactive
CN(C)c1ccc(NC(=O)CSc2nnc(-c3ccco3)c(-c3ccco3)n2)cc1	none
Cc1cc(C)c(S(=O)(=O)Nc2ccc(-c3cn4ccccc4n3)cc2)c(C)c1	none
CCOC(=O)C(C)Oc1ccc(NC(=O)C(Cl)Cl)cc1 (stereo unspecified)	none
O=S(=O)(c1ccc(OCC2CO2)cc1)c1ccc(OCC2CO2)cc1 (stereo unspecified)	GSTO1 counter 92 | GSTO1 inh conf 90 | GSTO1 recomb ABPP inactive
Cc1ccc2oc(C(=O)Nc3cc(C)on3)c(C)c2c1	none (no result: GSTO1 counter, Fam108B counter)
Cc1c(O)cc2c(c1O)C(=O)CC(c1ccc(O)cc1)O2 (stereo unspecified)	GSTO1 counter 51 | GSTO1 inh conf inactive
NC(=O)N=Nc1c(O)[nH]c2ccc([N+](=O)[O-])cc12	none
COC(=O)c1cc(C)cc(=O)o1	none
COc1cc(Sc2ccc(C)cc2)c(OC)cc1N	GSTO1 counter 47.3 | GSTO1 inh conf inactive
O=C(NNc1cc(Br)c(O)c(Br)c1)c1ccccc1	GSTO1 counter 65 | GSTO1 inh conf inactive
Clc1cccc(Cl)c1C1Nc2cccc3cccc(c23)N1	GSTO1 counter 47 | GSTO1 inh conf inactive
Cc1c(N=c2c(=O)c3ccccc3c2=O)c(=O)n(-c2ccccc2)n1C	GSTO1 counter 57 | GSTO1 inh conf 77
O=C(CSc1nnc(-c2ccco2)c(-c2ccco2)n1)c1ccccc1	GSTO1 counter 43.8 | GSTO1 inh conf inactive
Oc1ccc(/C=N/N2CCN(C3c4ccccc4-c4ccccc43)CC2)c(O)c1	none
O=C1C(Cl)=C(Nc2ccccc2)C(=O)c2ccccc21	GSTO1 counter 102 | GSTO1 inh conf 90
CN1C(=O)N(C)C2(c3ccccc3)NC(=O)NC12c1ccccc1 (stereo unspecified)	none
Cc1csc(=Nc2c(C)n(C)n(-c3ccccc3)c2=O)n1-c1ccccc1	none
CC(=O)NC1=C(NC2CCS(=O)(=O)C2)C(=O)c2ccccc2C1=O (stereo unspecified)	none
COc1cccc(C(=O)/C=C/Nc2ccc(NC(C)=O)cc2)c1	none
COc1cc(C(=O)NNC(=O)c2ccccc2OCc2c(C)noc2C)cc(OC)c1OC	none (no result: GSTO1 counter, Fam108B counter)
CCNc1nc(NCC)n2c(SCC(=O)c3ccc(C(C)C)cc3)nnc2n1	GSTO1 counter 95 | GSTO1 inh conf 87
COc1ccc(NC(=O)Nc2ccc(CC(=O)O)cc2)cc1	none
CCOC(=O)c1sc(N2N=C(C)/C(=C\c3ccc(OCC(=O)OC)cc3)C2=O)nc1C	GSTO1 counter 39 | GSTO1 inh conf inactive
CCCNc1nc(C)cc(-c2cc(C(=O)Nc3ccccc3)on2)n1	none
Cc1cccc(OCC(=O)N/N=C\c2cc3c(cc2[N+](=O)[O-])OCO3)c1C	none
COc1cccc(CN(CC(=O)NC2CCCCC2)C(=O)c2csnn2)c1	none
Oc1ccc(/C=N/Nc2cc(N3CCCC3)nc(N3CCCC3)n2)cc1	none
CC1(OC(=O)CCc2ccccc2)C(=O)C=C2C=C(c3ccc(C#N)cc3)N(C3CCCCC3)C=C2C1=O (stereo unspecified)	GSTO1 counter 45 | GSTO1 inh conf inactive
CCOc1cc(Br)c(/C=C2/C(=O)N(C)C(=S)N2CC(=O)OC)cc1OC	none
CCN(CC)CCCN1C=C2C(=O)C(C)(OC(=O)C3CCCC3)C(=O)C(c3ccccc3)=C2C=C1CCCC(=O)OC (stereo unspecified)	none
COC(=O)CCC(=O)OC1(C)C(=O)C=C2C=C(C3CC3)N(Cc3ccco3)C=C2C1=O (stereo unspecified)	GSTO1 counter 38 | GSTO1 inh conf inactive

Assay outcomes as filed in PubChem BioAssay.
